Screening results as filed in PubChem.
Hits are enriched below; roughly 4.1% of the tested compounds scored in any of these assays.
DAX1 inh-1: inhibits human nuclear receptor DAX1; P51843; actives 0.99% (n = 340,000); inhibition, % at 6.75 µM; HEK293 Gal4-DAX1 luciferase reporter, luminescence; AID 504766;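 active = inhibition above the mean over all tested compounds plus 3 SD, cut at about 4.2% in these data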;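 note: 0% = DAX1-transfected cells with DMSO and 100% = empty-vector control cells with DMSO; inhibition shows as a rise in luminescence from relieved DAX1 repression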
Target sequence (P51843 207-470 limits assumed): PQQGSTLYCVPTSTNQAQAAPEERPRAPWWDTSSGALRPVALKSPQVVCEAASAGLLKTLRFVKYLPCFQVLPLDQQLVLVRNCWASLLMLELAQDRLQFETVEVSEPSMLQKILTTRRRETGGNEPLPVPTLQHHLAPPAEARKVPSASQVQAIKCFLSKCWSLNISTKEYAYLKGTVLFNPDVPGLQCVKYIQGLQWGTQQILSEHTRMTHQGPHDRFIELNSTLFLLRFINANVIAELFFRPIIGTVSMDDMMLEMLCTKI
ssDAF-12 act: activators of S. stercoralis DAF-12 nuclear receptor; HEK293 ssDAF-12/GRIP1 lit1-tk-luc reporter, luminescence; % of 3 µM dafachronic acid response; activation, % at 6.8 µM; actives 1% (n = 370,000);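 active = activation above the mean over all tested compounds plus 3 SD, cut at about 0.9% in these data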;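 note: 0% = DMSO-only wells and 100% = 3 µM delta7-dafachronic acid wells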
hgDAF12 agonist: activates the H. glycines DAF-12 receptor ligand-binding domain | HEK293 GAL4-hgDAF12 UAS-luciferase reporter, agonist luminescence; normalized to butyrate control | activation, % at 6.8 µM | actives 1.8% (n = 370,000) | AID 687014;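 active = activation above a cutoff set at the mean of all screened compounds plus 3 SD, cut at about 10% in these data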;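 note: 0% = DMSO wells and 100% = sodium butyrate wells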
hcDAF12 agonist: H. contortus DAF-12 activation, primary screen. AID 652067. activation, % at 6.8 µM. actives 1.4% (n = 370,000). HEK293 hcDAF-12 lit1-tk-luc reporter, luminescence; 0% DMSO, 100% Δ7-dafachronic acid;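 active = activation above the mean of all tested compounds plus 3 SD, cut at about 5.5% in these data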;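 note: 100% = response to 3 µM Δ7-dafachronic acid high control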
DAX1 inh-2: inhibitors of DAX1 repression of SF-1 activated StAR promoter; HEK293T StAR-luciferase reporter, SF-1/DAX-1 repression relief; inhibition, % at 6.8 µM; actives 1.1% (n = 370,000);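 active = inhibition above the mean over all tested compounds plus 3 SD, cut at about 3.6% in these data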;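 note: 0% = DAX-1 cells with DMSO and 100% = cells lacking DAX-1 with DMSO; higher inhibition means more luminescence from relief of DAX-1 repression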
DAX1 inh confirm: confirmation of human DAX1 (NR0B1) inhibitors | shares compounds with DAX1 inh-2 | HEK293T StAR-promoter luciferase reporter, SF-1/DAX-1 repression | inhibition, % at 6.8 µM | actives 87% (n = 2,400) | AID 652134;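 active = inhibition above the average of every tested compound plus 3 SD, cut at about 3.8% in these data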;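 note: 0% = DAX-1 cells with DMSO and 100% = no DAX-1 control cells with DMSO; active compounds raise luminescence by relieving repression of the StAR reporter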
SF1 AF2mut Luc: nonselective inhibitor or artifact in SF-1 mutant DAX1 counter-screen; shares compounds with DAX1 inh-2; HEK293 StAR-luciferase, SF-1 AF2 mutant, luminescence; inhibition, % at 6.8 µM; actives 78% (n = 2,400);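 active = inhibition above the mean of all tested compounds plus 3 SD, cut at about 3% in these data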;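 note: 0% = DAX-1 transfected cells with DMSO and 100% = cells without DAX-1 with DMSO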
The depositor's hits bear a star; . = not tested or not shown.

SMILES	DAX1 inh-1	ssDAF-12 act	hgDAF12 agonist	hcDAF12 agonist	DAX1 inh-2	DAX1 inh confirm	SF1 AF2mut Luc
Nn1c(SCc2ccc([N+](=O)[O-])cc2)nnc1-c1cc(-c2ccccc2)n[nH]1	.	-1.4	-2.3	-4.8	-0.7	.	.
CSc1ccccc1OCc1cc(C(=O)NCc2ccc(C)s2)no1	0.2	-1.1	1.5	1.3	0.1	.	.
CCOC(=O)N1CCN(C(=O)C2CCN(C(=O)c3ccc([N+](=O)[O-])cc3)CC2)CC1	0.1	0.0	-0.1	-1.2	-1.0	.	.
COCCCNC(=O)C[C@H]1C[C@@]2(C(=O)OC)C(=C[C@H](COCc3ccccc3)O[C@@H]2C)N(Cc2ccc(Cl)cc2Cl)C1=O	.	-1.6	-0.2	-2.7	-0.5	.	.
O=C(CNC(=O)c1cn2ccccc2n1)Nc1ccc(F)c(F)c1	3.1	0.2	8.7	2.4	6.2*	8.5*	5.7*
Nc1ccc(-c2nc3cc(N)ccc3s2)cc1	0.1	1.0*	20.9*	6.5*	4.8*	11.0*	4.2*
O=C(Nc1ccc(CSc2ccccc2)cc1)c1ccco1	2.2	0.0	12.7*	2.8	5.5*	8.4*	5.5*
Cc1ccccc1CN1CCCCC(NC(=O)c2ccc(F)cc2)C1=O (configuration not stated)	.	-1.1	-2.8	-4.5	-2.7	.	.
COC(=O)[C@]12CCCCC=C1N(Cc1ccc(OC)cc1)C(=O)[C@@H]2CC(=O)NCc1ccc(C)o1	.	-0.9	-1.8	-2.4	-1.1	.	.
CC(=O)Nc1ccc(NC(=O)CCN2C(=O)c3ccccc3C2=O)cc1	-0.2	-1.0	1.6	-1.7	0.6	.	.
C(=Nn1cnnc1)c1ccc2c(c1)CCC2	1.3	-0.7	-2.5	-1.6	0.5	.	.
O=C/C(=C\Nc1ccc(Br)cc1)c1nc2ccccc2o1	0.1	-0.9	-1.7	4.5	0.3	.	.
Cc1ccc(CCNC(=O)C2CCN(S(=O)(=O)c3ccc4c(c3)CCC(=O)N4)CC2)cc1	1.1	-0.4	1.1	-0.2	0.9	.	.
COc1ccc(N=[N+]([O-])c2ccc(OC)cc2)cc1	1.3	0.9	9.1	5.3	7.9*	15.9*	6.8*
COc1ccc(C)cc1NC(=O)ON=C1CCCCC1	.	-0.9	2.2	-0.2	0.2	.	.
Cc1cc(O)c(N=Nc2ccc(C(=O)O)cc2)cc1C	4.3*	0.1	8.3	3.0	5.2*	21.5*	7.7*
COc1ccc2sc(NC(=O)c3ccco3)nc2c1	-2.1	-0.3	10.3	4.3	6.2*	10.1*	2.6
Cc1cccc(C)c1OCc1cc(C(=O)N2CCC(C3CCCCC3)C2)no1 (configuration not stated)	1.6	0.5	10.1	1.0	4.7*	5.0*	4.0*
CCOC(=O)c1ccc(NC(=O)N2CCc3ccccc32)cc1	1.7	0.7	18.5*	5.5	4.8*	10.8*	7.9*
COc1ccc(COC(=O)c2cc([N+](=O)[O-])ccc2N2CCOCC2)cc1F	-1.7	-1.2	-5.3	-0.7	4.5*	13.4*	-6.5
CC(Nc1nc(-c2ccccc2)nc2ccccc12)c1ccccc1 (configuration not stated)	0.8	-1.4	7.4	0.2	4.7*	7.3*	0.4
CCOC(=O)C1(Cc2cccc(OC)c2)CCCN(C(=O)CCN2CCCO2)C1 (configuration not stated)	1.3	0.2	10.9*	2.6	4.8*	7.0*	5.8*
CC(=O)Nc1cccc(NC(=O)Cc2cccs2)c1	0.1	-0.8	-0.2	0.1	0.2	.	.
Cc1ccc(C)c(OCc2cc(C(=O)N3CCOCC3)no2)c1	1.4	-0.2	7.0	5.4	5.7*	5.3*	4.7*
Cc1nnc(CN(C)C(=O)c2cc(COc3ccc(F)cc3Cl)on2)o1	1.2	-0.5	5.5	4.3	5.2*	8.1*	4.2*
SMILES	DAX1 inh-1	ssDAF-12 act	hgDAF12 agonist	hcDAF12 agonist	DAX1 inh-2	DAX1 inh confirm	SF1 AF2mut Luc
Cc1cccc(Cn2cc(COC(=O)NCC(C)C)nn2)c1	.	0.1	4.6	-2.1	-0.2	.	.
CN(C)CCNC(=S)Nc1ccc(-c2nc3ccccc3[nH]2)cc1	3.4	-0.1	12.8*	4.4	5.0*	12.3*	8.7*
COc1ccc(-n2c(SCC(=O)NNC(=S)Nc3ccccc3)nc3ccccc3c2=O)cc1	.	-1.4	0.1	-0.5	-1.8	.	.
Clc1ccc(-c2cnc3cccnn23)cc1	.	0.0	7.6	2.9	0.8	.	.
O=C(N/N=C\c1ccccn1)c1cccc(C(=O)N/N=C\c2ccccn2)n1	1.4	-1.3	1.3	0.7	-0.1	.	.
Cc1ccc(OCc2cc(C(=O)NCCc3cccnc3)no2)cc1C	0.4	-0.8	1.2	0.2	-0.9	.	.
CCOC(=O)C1=NOC(C(=O)NC2CCCC2)(C(=O)c2ccc(OC)cc2)C1 (configuration not stated)	.	-0.2	-2.6	1.5	0.1	.	.
O=C(NCc1ccc(Cl)c(Cl)c1)O[C@H]1CC[C@@]23CCCN2C(=O)CCC[C@H]3C1	.	-2.1	-4.7	-3.0	.	.	.
CC(=O)C1=C(O)C(=O)OC1c1ccc(C)cc1 (configuration not stated)	2.6	-1.4	-2.7	-1.0	0.1	.	.
C[C@H]1[C@@H](NS(=O)(=O)c2ccccc2[N+](=O)[O-])CC[C@@]23CCCN2C(=O)CCC[C@@H]13	.	-1.3	0.7	-0.4	.	.	.
O=c1c2ccccc2cnn1Cc1n[nH]c(=S)n1-c1ccc(Cl)cc1	0.7	-0.9	0.0	-1.4	-0.4	.	.
CCCCCCCCN1CN2Cc3cc(OC)ccc3C2CS1(=O)=O (configuration not stated)	.	-0.6	-0.1	-0.4	-0.5	.	.
Oc1ccc(C=NN=Cc2ccco2)c(O)c1	5.5*	-0.3	9.4	1.3	4.6*	7.2*	4.8*
Cc1ccnc(NC(=O)c2ccc(OCC3CCCO3)cc2)c1 (configuration not stated)	-2.1	0.1	9.0	4.7	6.8*	4.5*	-0.1
Cc1ccc(C(=O)Nc2sc3c(c2C#N)CCCCC3)cc1C	0.6	-0.6	5.7	2.9	1.0	.	.
CCc1nnc(NC(=O)c2cc(C)oc2C)s1	0.9	0.6	8.8	5.5	9.5*	7.9*	5.6*
O=C(CSc1nnc(-c2cccnc2)n1-c1ccccc1)Nc1cccc2ccccc12	.	-2.0	-2.0	-1.4	-0.7	.	.
COc1cc(-c2cnc3c(NC=O)cc(-c4ccc(C)cc4)cn23)cc(OC)c1OC	.	-0.5	-2.6	-2.4	11.0*	21.4*	-6.8
CN[C@H]1CCc2cc(OC)c(OC)c(OC)c2-c2ccc(OC)c(=O)cc21	0.2	-0.5	-3.2	-0.3	6.8*	19.4*	-7.5
Cc1nc2ccc(NC(=O)C3=NN(C)C(=O)CC3)cc2s1	1.2	-0.8	0.1	0.8	7.5*	2.0	3.4*
